Screening results deposited in PubChem by National Center for Advancing Translational Sciences (NCATS).
IL1B secr inh: inflammasome signaling inhibition, IL-1 beta readout; THP-1 LPS/ATP IL-1B secretion, AlphaLISA, 16 h; stronger effect = lower value; activity change, % at 57.5 µM; hit rate 4.7% among 360,000; in the data active = activity change below about -50%; inconclusive = mostly about -30% to -49%
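THP-1 cells pretreated 1 hr with compounds (up to 57.5 uM final), then stimulated with LPS (250 ng/mL final) plus ATP (1.25 mM final); secreted IL-1B measured by AlphaLISA after 16 hr, decreased signal indicating inhibition.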
TDP1 cell CPT: growth inhibition of DT40 Tdp1-/-;hTDP1 cells with camptothecin (screen for TDP1 inhibitors) | chicken DT40 Tdp1-/-;hTDP1 cells + 20 nM CPT, ATP luminescence, 48 h | Potency, µM (titrated, usually from 46.2 µM), for the others: at the highest dose activity change, negative = growth inhibition, hits mostly inhibitors | hit rate 12% among 420,000; also: potency is read from the fitted curve at half-maximal effect; nearly all actives have a fitted effect of over 55% in size
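Chicken DT40 Tdp1-/- cells complemented with human TDP1, 400 cells/well, exposed to compounds plus 20 nM camptothecin for at least 48 h at 37 C; viability read as ATP content by CellTiter-Glo luminescence.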
HT1080NT lethal: kills 2HG-producing HT-1080-NT fibrosarcoma cells; HT-1080-NT fibrosarcoma viability, CellTiter-Glo ATP luminescence, 48 h; hit rate 1.6% among 360,000; Potency, µM (doses to about 46.1 µM), for the others: top-dose activity, negative = less viability, usual class: cytotoxic;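 also: NT is the 2HG producing partner of a matched IDH1 knockdown line; potency is read from the fitted curve at half-maximal effect; 0% = DMSO-treated cells and -100% = media-only wells without cells; nearly all actives have a fitted effect of over 55% in size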
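Toxicity toward the 2HG-producing NT line was scored as %Activity, normalised to DMSO and no-cell wells, from CellTiter-Glo luminescence after 48 hours' treatment.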
DT40 TDP1 no CPT: qHTS for Inhibitors of human tyrosyl-DNA phosphodiesterase 1 (TDP1): qHTS in cells in absence of CPT; DT40 Tdp1-/- hTDP1 cells, no CPT, ATP luminescence, 48 h; Potency, µM (doses to about 46.2 µM), for the others: at the highest dose activity change, negative = growth inhibition, hits mostly inhibitors; hit rate 15% among 420,000; AID 686978, 2013; also: potency is read from the fitted curve at half-maximal effect; nearly all actives have a fitted effect of over 55% in size
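Growth kinetics read by CellTiter-Glo luminescence after ≥48 hr at 37 °C. Cells: DT40 Tdp1-/- stably carrying human TDP1, 400 per well, compound exposure in the absence of CPT (DMSO vehicle).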
HT1080 IDH1KD tx: toxicity to HT-1080 IDH1 knockdown cells (counter line). Potency, µM (doses to about 46.1 µM), for inactives: at the top dose activity, negative = toxicity, actives largely listed as cytotoxic. hit rate 2% among 360,000. HT-1080 IDH1 knockdown viability, ATP luminescence, 48 h. AID 686971;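 also: potency is read from the fitted curve at half-maximal effect; 0% = DMSO wells and -100% = cell-free medium wells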
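IDH1KD HT-1080 cells, 750/well, RPMI + 5% FBS; compound pinned after 2 h settling; 48 h, 37 °C; CellTiter-Glo luminescence; % activity normalised to DMSO and no-cell wells; curves fitted, classed by r2 and efficacy.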
Numbers without * were called inactive; ? = inconclusive; . = no result shown; [ ] = remark or other dose. A selection: hits, their analogues and other compounds. The true share with any hit is near 19%. Unless noted, calls follow the shape of the dose curve; as a rule, active = well fitted curve in the direction sought with a large enough effect; inconclusive = small, poorly fitted or top-dose-only effect, or another doubt; inactive = no such curve, though single readings can be large; an effect the other way counts as inactive or inconclusive. Unless noted, % is scaled to controls: 0 for no effect and ±100 for the full control effect.

SMILES | IL1B secr inh | TDP1 cell CPT | HT1080NT lethal | DT40 TDP1 no CPT | HT1080 IDH1KD tx
Cc1cccc(CNc2ncnc3ccc(-c4ccoc4)cc23)c1 | . | 21µM* | . | 13µM* | .
CCOC(=O)Cn1c(=NC(=O)C2COc3ccccc3O2)sc2cc(S(N)(=O)=O)ccc21 (configuration not stated) | -13 | ? | -3% | 21µM* | -1%
CCCCOc1ccc(C2CC(=O)NC2=O)cc1 (configuration not stated) | 2 | 2% | 5% | -11% | 8%
CC(=O)OC1COC(n2ccc3cc([N+](=O)[O-])ccc32)C(OC(C)=O)C1OC(C)=O (configuration not stated) | 2 | -22% | -8% | -28% | -9%
CC(=O)N1CCN(c2ccc(NC(=O)c3ccc(OCc4ccccc4)cc3)cc2)CC1 | 13 | ? | 4% | ? | 5%
COC(=O)[C@@H](NCc1cccc(CN[C@H](C(=O)OC)C(C)C)c1)C(C)C | 3 | -8% | 4% | -23% | 6%
COCc1ccc(-c2c(-c3ccc(OC)cc3)oc(=O)c3cc(OC)c(OC)cc23)cc1 | 28 | ? | -10% | 23µM* | -15%
CCCS(=O)(=O)NC(=O)C1(C)CCCN(C(=O)c2cccc(OC(F)(F)F)c2)C1 (configuration not stated) | 22 | -7% | 18% | -6% | 11%
CSc1ncccc1C(=O)N1CCCC(Nc2ccc(C)c(C)c2)C1 (configuration not stated) | 2 | ? | -5% | -32% | 5%
CCCN1C(=O)SC(CC(=O)Nc2ccc(C)cc2)C1=O (configuration not stated) | -1 | 18µM* | 12% | ? | 17%
COc1ccc(-n2cnnc2SCC(=O)c2cc(C)n(Cc3cccs3)c2C)cc1 | -65* | -9% | -4% | -11% | 1%
CCOC(=O)C1=C(C)N=c2s/c(=C/c3cccc([N+](=O)[O-])c3O)c(=O)n2C1c1ccccc1 (configuration not stated) | 14 | 13µM* | -4% | 16µM* | -11%
COc1ccc(-c2cc(C(F)(F)F)nc(SCC(=O)Nc3ccc(C(C)=O)cc3)n2)cc1 | . | 21µM* | . | ? | .
COc1ccc(C/C(N)=N/OC(=O)c2cccc([N+](=O)[O-])c2)cc1 | -12 | ? | -1% | ? | -9%
O=C(N[C@@H](CCC/[N+]([O-])=C/c1ccccc1)C(=O)O)OCc1ccccc1 | 33 | 0% | 0% | 9% | 7%
COc1ccc(/C=N/OCC(=O)NC(c2ccccc2)c2ccccc2)cc1OC | 0 | 5.2µM* | -7% | 6.5µM* | -14%
COc1ccc(S(=O)(=O)Cc2ccc(C(=O)NCc3ccc(C)cc3)o2)cc1 | -17 | -13% | 5% | 23µM* | -12%
Cn1c(=O)c2ncn(CC(=O)Nc3cccc(-c4nc5ccccc5s4)c3)c2n(C)c1=O | 39 | 15µM* | ? | 15µM* | -2%
C(C#CCCCCCCCCC[n+]1ccccc1)#CCCCCCCCCC[n+]1ccccc1 | -95* | 3.3µM* | 8.2µM* | 3.3µM* | 7.3µM*
CCN1C(=O)c2ccccc2Sc2ccc(C(=O)O)cc21 | 18 | 20% | 12% | 17% | 9%
Cc1cccc(C(=O)NCCc2nc3ccccc3n2Cc2ccc(Cl)cc2)c1 | . | 21µM* | . | ? | .
CC1(C)Cc2c(sc(NC(=O)C(=O)N3CCCCC3)c2C(N)=O)CO1 | 8 | -26% | 13% | 19% | 12%
CN(C)c1ccc(CN(CC2CCCO2)C(=O)COc2ccc(Cl)cc2)cc1 (configuration not stated) | . | 26µM* | . | 18µM* | .
CC(C)NCc1c(O)c(Br)cc2oc3c(c12)CCCC3 | -9 | 4% | -8% | -14% | -4%
Cc1ccc(C)c(S(=O)(=O)c2nnn3c2nc(NC(C)C)c2sccc23)c1 | . | 23µM* | . | ? | .
SMILES | IL1B secr inh | TDP1 cell CPT | HT1080NT lethal | DT40 TDP1 no CPT | HT1080 IDH1KD tx
COC(=O)N1CCC2(CCN(C(=O)Nc3ccccc3)CC2)CC1 | . | -5% | . | -21% | .
CCN(CC)C(=O)CSc1nc(C)cc(C)n1 | 27 | -12% | 6% | -28% | 3%
COc1ccc([C@H]2CC(=O)C=C(c3ccc(Oc4ccccc4)cc3)C2)cc1OC | -3 | 10µM* | -13% | 23µM* | -14%
Cc1cc(/C=C(\C#N)C(=O)Nc2ccccc2)c(C)n1-c1ccc(F)cc1 | . | -8% | . | 2% | .
Cc1ccc(CCNC(=O)C2CCN(S(=O)(=O)c3ccc4c(c3)oc(=O)n4C)CC2)cc1 | 31 | -22% | 2% | 21% | 1%
O=C(O)c1ccccc1-c1ccccc1C(=O)Nc1cccc(-c2nc3ccccc3o2)c1 | -9 | -16% | -9% | -33% | -21%
COc1ccc(CCC(C)NCCc2ccc(Cl)cc2Cl)cc1 (configuration not stated) | -51* | ? | ? | 23µM* | ?
C[C@@H]1CN([C@@H](C)CO)C(=O)Cc2cc(NC(=O)Nc3ccc(F)cc3)ccc2O[C@@H]1CN(C)Cc1ccc(Cl)c(Cl)c1 | -54* | ? | 18µM* | 15µM* | ?
COC(=O)C(Cc1ccccc1)NC(=O)c1cccc(S(=O)(=O)N(C)C)c1 (configuration not stated) | -89* | -1% | 22% | -5% | 22%
NC(=O)c1ccc2c(c1)S(=O)(=O)c1ccccc1C2=O | 17 | -26% | 13% | 16µM* | 17%
CC1CCCN(C(=O)C2CCN(S(=O)(=O)c3cccc4cccnc34)CC2)C1 (configuration not stated) | 9 | ? | -2% | -27% | 0%
COc1cc2ncnc(N[C@H](C)c3ccccc3)c2cc1OC | 40 | 18µM* | -3% | 23µM* | -4%
CCOc1cc(C(=O)Nc2ccc(-c3nc4ccccc4s3)cc2Cl)cc(OCC)c1OCC | . | ? | . | 23µM* | .
CCC(=O)c1ccc(OCC(=O)OCC(=O)NCC2CCCO2)cc1 (configuration not stated) | 6 | -7% | 0% | 24% | 2%
CCC(C)c1ccc(S(=O)(=O)N2CCN(C(C)C(=O)NC3CCCC3)CC2)cc1 (configuration not stated) | -10 | 15µM* | -1% | ? | -6%
CN(C)c1ccc(C(I)C(I)c2ccnc3ccccc23)cc1 (configuration not stated) | . | 11µM* | . | 10µM* | .
O=C(CSc1nnc2ccccn12)Nc1cccc(-c2nc3ccccc3s2)c1 | 25 | -24% | 12% | -30% | 9%
COc1cc2c(cc1OC)C(c1ccco1)CC(=O)N2 (configuration not stated) | 6 | -6% | 0% | 8% | -3%
CCOC(=O)N1CC(C)N(CC(O)CN2CCOCC2)CC1C (configuration not stated) | 4 | -12% | 12% | -28% | 13%
